# ALDH1A1 inh: qHTS Assay for Inhibitors of Aldehyde Dehydrogenase 1 (ALDH1A1) | Aldehyde dehydrogenase 1A1 (Homo sapiens), P00352 | Purified ALDH1A1, NADH fluorescence, propionaldehyde substrate | Potency, µM (doses to about 75.3 µM), without a hit: at the highest dose activity, negative = inhibition, hits mostly inhibitors | actives 7.3% (n = 220,000) | AID 1030, 2008; active = well fitted inhibition curve with a large enough effect, not every such curve was filed as active; inconclusive = small, poorly fitted or top-dose-only effect, or another doubt; inactive = no such curve, though single readings can be large or run the other way;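 note: potency is the fitted concentration of half-maximal effect; plate controls were no enzyme wells and a reference inhibitor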
# ALOX12 inhib: qHTS Assay for Inhibitors of 12-hLO (12-human lipoxygenase) | Polyunsaturated fatty acid lipoxygenase ALOX12 (Homo sapiens), P18054 | purified 12-hLO, xylenol orange hydroperoxide absorbance | Potency, µM (doses to about 57.1 µM), without a hit: at the highest dose activity change, negative = inhibition, actives largely listed as inhibitors | actives 0.12% (n = 150,000) | AID 1452, 2008; note: potency is the fitted concentration of half-maximal effect; nearly all actives have a fitted effect of over 55% in size
#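 Purified human 12hLO (150 nM final) was preincubated with compounds for 15 min at room temperature in 25 mM Hepes pH 7.0, 0.01% Triton X-100, then reacted with 40 uM arachidonic acid for 30 min. Hydroperoxide was detected with ferrous iron/xylenol orange.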
# IMPase Li inh: qHTS Assay for Identifying the Cell-Membrane Permeable IMPase Inhibitors: Potentiation with Lithium | AID 1457, 2008 | CHO-M1 cells, IP1 TR-FRET (IP-One), carbachol + lithium | Potency, µM (doses to about 59.4 µM), inactives show top-dose activity, negative = IMPase inhibition, actives largely listed as inhibitors | actives 0.35% (n = 210,000);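 note: IP1 builds up when IMPase is blocked and the TR-FRET signal falls; potency is the fitted concentration of half-maximal effect; plate controls were basal vehicle for no effect and high inhibitor control for full effect; nearly all actives have a fitted effect of over 50% in size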
#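 Concentration–response in CHO-M1 cells, lithium-potentiated; 30 min at 37C. IP1 detected by competitive TR-FRET after 10 min lysis at RT. Hill-fitted AC50.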
# IMPase inh: qHTS Assay for Identifying the Cell-Membrane Permeable IMPase Inhibitors | Inositol monophosphatase 1 (Rattus norvegicus), P97697 | AID 901, 2007 | 120,000 tested, under 10 active | CHO-M1 cells, IP1 accumulation, HTRF TR-FRET ratio | inhibition (IP1 accumulation), % at 46.1 µM; active = well fitted curve in the direction sought with a large enough effect in the signal ratio, not every such curve was filed as active; inconclusive = small, poorly fitted or top-dose-only effect, or a change in a side signal; inactive = no such curve, though single readings can be large or run the other way; the % refers to the signal ratio;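 note: cells stimulated with carbachol in lithium chloride buffer; plate controls were DMSO basal wells for no effect and reference inhibitor wells for full effect; higher means more IMPase inhibition seen as more IP1 and lower FRET ratio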
# Target sequence (P97697 whole entry, looked up): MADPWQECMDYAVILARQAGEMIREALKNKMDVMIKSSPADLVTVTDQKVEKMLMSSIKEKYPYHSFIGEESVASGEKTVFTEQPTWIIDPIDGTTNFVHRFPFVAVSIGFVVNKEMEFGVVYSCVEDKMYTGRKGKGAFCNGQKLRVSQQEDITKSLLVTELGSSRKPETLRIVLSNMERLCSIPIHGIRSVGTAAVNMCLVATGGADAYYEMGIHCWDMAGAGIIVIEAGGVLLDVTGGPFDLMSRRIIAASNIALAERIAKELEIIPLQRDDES
#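 CHO-M1 cells (CHO stably expressing M1 receptor), compound up to 46 uM final, stimulated with carbachol (50 uM as added) in buffer with 50mM LiCl, pH 7.4, 30 min at 37C. Cytosolic IP1 read by TR-FRET; AC50 from Hill fits.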
# NPSR antagonist: qHTS Assay for Antagonists of the Neuropeptide S Receptor: cAMP Signal Transduction; actives 1% (n = 220,000); Potency, µM (doses to about 38.3 µM), without a hit: at the highest dose activity change, negative = inhibition, most hits filed as inhibitors; Q6W5P4; CHO-NPSR cells, cAMP TR-FRET, antagonist mode; note: potency is the fitted concentration of half-maximal effect; nearly all actives have a fitted effect of over 50% in size
# Target sequence (Q6W5P4 whole entry, looked up): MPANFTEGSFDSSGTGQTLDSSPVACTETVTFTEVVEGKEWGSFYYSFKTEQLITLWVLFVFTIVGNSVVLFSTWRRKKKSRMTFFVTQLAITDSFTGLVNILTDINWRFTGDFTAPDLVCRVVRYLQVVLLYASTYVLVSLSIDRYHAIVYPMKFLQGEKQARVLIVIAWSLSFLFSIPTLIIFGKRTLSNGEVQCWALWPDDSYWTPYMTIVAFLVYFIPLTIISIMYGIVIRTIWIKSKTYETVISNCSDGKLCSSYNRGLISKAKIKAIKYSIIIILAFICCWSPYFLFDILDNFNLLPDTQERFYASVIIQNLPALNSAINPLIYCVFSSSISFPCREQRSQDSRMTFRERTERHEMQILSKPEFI
# HPGD inh: qHTS Assay for Inhibitors of HPGD (15-Hydroxyprostaglandin Dehydrogenase) | actives 4.3% (n = 150,000) | Potency, µM, for the others: at the top dose activity change, negative = inhibition, actives largely listed as inhibitors | purified HPGD, NADH fluorescence kinetic, PGE2 substrate | AID 894, 2007; active = well fitted inhibition curve with a large enough effect, not every such curve was filed as active; inconclusive = small, poorly fitted or top-dose-only effect, or another doubt; inactive = no such curve, though single readings can be large or run the other way; note: potency is the fitted concentration of half-maximal effect
#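 20 nM HPGD preincubated 15 min at room temperature with compound in 50 mM Tris-HCl pH 8, 0.01% Tween 20. Started with 1 mM NAD+ and 30 uM prostaglandin E2; NADH fluorescence (360/450 nm) read 5 times over 30-s intervals, last minus first.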
# * hit, by the source's call; ? = inconclusive; . = no result shown; [ ] = dose if it differs, or a comment. Rows were chosen to be rich in hits. Some 8.9% of all compounds tested hit in one or more screens of this group. Unless noted, calls come from the whole dose curve; as a rule, active = well fitted curve in the direction sought with a large enough effect; inconclusive = small, poorly fitted or top-dose-only effect, or another doubt; inactive = no such curve, though single readings can be large; an effect the other way counts as inactive or inconclusive. Unless noted, % is set by controls: 0 for no effect and ±100 for the full control effect.
SMILES,ALDH1A1 inh,ALOX12 inhib,IMPase Li inh,IMPase inh,NPSR antagonist,HPGD inh
CCN(C(=O)c1cc2ccccc2oc1=O)c1ccccc1,-7.6%,-6.2%,6.1%[38.3 µM],1.8,-12.2%[46.1 µM],-15.5%
OC(CCN1CCOCC1)(c1ccc(Cl)cc1)C1CCCCC1 (centres undefined),7.08µM*,-2.2%,37.6%[38.3 µM],21.2,-11.8%[46.1 µM],2.6%
COc1cccc(C2C3=C(N=C4SCC(=O)N42)c2ccccc2CC3)c1OC (centres undefined),?,-1.6%,37.8%[38.3 µM],12.0,?,-17.8%
CCOc1ccc(NC(=O)Cn2nnc3c(cnn3-c3ccc(F)cc3)c2=O)cc1,7.94µM*,.,-2.0%,.,1.0%,.
O=C(c1ccc(S(=O)(=O)Cc2ccccc2F)c([N+](=O)[O-])c1)N1CCCCCC1,-14.8%,.,-2.5%,.,-3.9%,.
COc1ccc(OC)c(Nc2cc(C)nc3nc(C)nn23)c1,0.6%,-0.3%,18.8%[38.3 µM],-5.7,-5.8%[46.1 µM],2µM*
CCn1c(C)nc2cc(C(=O)NNC(=S)NC(=O)c3ccccc3)ccc21,25.1µM*,.,1.7%,.,-8.5%,.
CN(c1ccc(OCc2nnc(-c3ccccc3)o2)cc1)S(=O)(=O)c1ccccc1,5.1%,0.3%,27.6%[38.3 µM],11.8,-18.9%[46.1 µM],7.94µM*
COc1ccc(C(=O)C2CCCN(Cc3c(C)[nH]c4ccccc34)C2)c(OC)c1 (centres undefined),25.1µM*,.,20.8%,.,-8.1%,.
Cc1cc(NCCC(C)C)n2nc(C)c(-c3ccccc3)c2n1,?,0.7%,13.4%[38.3 µM],12.3,?,?
O=C(NCC1CCCO1)NC1CCCCC1 (centres undefined),11.0%,0.4%,0.3%,?,-2.9%[46.1 µM],28.2µM*
COc1ccc2[nH]c3c(=O)n(CCCCC(=O)N4CCCC4)c(=S)[nH]c3c2c1,-7.2%,-8.2%,-11.6%[38.3 µM],-17.7,-18.5%[46.1 µM],4.47µM*
Clc1ccc(Cc2nnc(-c3ccccc3Br)o2)cc1,9.8%,-3.9%,1.5%,.,3.4%,20µM*
O=C(N1CCN(Cc2ccccc2)CC1)C(Cl)(Cl)Cl,?,-2.0%,-4.8%,.,1.2%,2.2%
CCCn1c(-c2ccc(F)cc2)nc2c(NCCN3CCCC3)nc(C)nc21,?,-1.7%,2.0%,.,.,?
CCOc1ccccc1C(=O)Nc1nnc(SCC(=O)Nc2cc(C)on2)s1,?,.,-3.0%,.,10.3%,.
O=S(=O)(c1ccccc1)c1nc(-c2ccco2)oc1N1CCCCCC1,0.199µM*,-4.3%,16.8%[38.3 µM],4.1,-18.5%[46.1 µM],?
Cc1cc(C(F)(F)F)cc(NNC(=O)NC(=O)c2ccc(Cl)cc2)n1,.,.,.,.,3.0%,.
O=c1c(=Nc2ccccc2O)c(=O)c2ccccc12,22.4µM*,.,5.9%,.,18.2%,.
Cc1ccc(/C=N/NC(=O)CN2CCN(Cc3ccccc3)CC2)o1,.,.,.,.,7.7%,.
O=C(O)c1ccc(N/N=C/c2ccc(F)c(F)c2)cc1,-5.2%,-13.3%,-9.7%,2.5,-5.9%,-22.1%
COc1cc(OC)c(OC)cc1NC(=O)CC1COc2ccccc2O1 (centres undefined),3.55µM*,1.0%,2.7%,2.1,4.0%[46.1 µM],-9.4%
CCOC(=O)c1sc(=NC(=O)c2ccc(S(=O)(=O)N(C)c3ccccc3)cc2)n(C)c1C,35.9%,.,-0.7%,.,3.16µM*,.
Cc1nnc(SCCn2c(N3CCCCC3)nc3c2c(=O)[nH]c(=O)n3C)s1,2.6%,0.2%,-6.8%,.,12.6%,-3.4%
CNC(=O)C(Sc1ccccc1)c1ccccc1 (centres undefined),-0.9%,0.4%,-3.2%[38.3 µM],-0.1,-0.5%[46.1 µM],-7.9%
SMILES,ALDH1A1 inh,ALOX12 inhib,IMPase Li inh,IMPase inh,NPSR antagonist,HPGD inh
CC1=NN(c2ccc(Br)cc2)C(=O)/C1=C/c1cccs1,2.24µM*,-19.2%,6.6%[38.3 µM],4.6,5.3%[46.1 µM],14.1µM*
Cc1cc(=O)oc2cc(OCCCN3C(=O)c4ccccc4C3=O)ccc12,0.8%,-5.5%,-9.0%,-2.6,-2.6%,-12.0%
O=C(Nc1nnc(SCc2c(Cl)cccc2Cl)s1)C1CC(=O)N(c2ccc3c(c2)OCCO3)C1 (centres undefined),3.55µM*,.,3.9%,.,-32.2%,.
CC(=O)c1cccc(N(CC(=O)N2CCCC2)S(C)(=O)=O)c1,25.1µM*,-0.9%,-3.3%[38.3 µM],11.9,-9.3%[46.1 µM],0.1%
O=C(N/N=C/c1cccs1)c1cc(-c2cccc3ccccc23)n[nH]1,-0.8%,-3.0%,3.5%,6.7,-25.6%,25.1µM*
O=C(Cc1ccccc1)Nc1ccc(N2CCCCC2)cc1,-3.2%,.,11.0%,.,-2.6%,.
CCN(CC)S(=O)(=O)c1ccc(C(=O)Nc2ccc3c(c2)OCCO3)cc1,12.6µM*,-5.1%,11.6%[38.3 µM],3.2,-23.0%[46.1 µM],-10.3%
CCOC(=O)c1c(NC(=S)Nc2ccc(OCC)cc2)sc2c1CCN(C)C2,23.8µM*,.,.,.,17.3%,.
O=[N+]([O-])c1ccc(Sc2n[nH]c(-c3ccccc3)n2)nc1,-14.7%,-9.0%,-8.4%[38.3 µM],-3.4,-7.0%[46.1 µM],8.91µM*
CC(=O)CCC(=O)N1CCCC(CNC(=O)c2ccc(-c3ccccc3)cc2)C1 (centres undefined),-1.5%,.,3.3%,.,15.9%,.
S=c1[nH]nc(-c2ccc(Cl)cc2)n1-c1cccnc1,.,.,.,.,-12.1%,.
CC1CCN(C(=O)c2ccc(CSc3nc4ccncc4n3Cc3ccc(F)cc3)cc2)CC1,-7.9%,-3.8%,15.5%,.,-4.3%,0.794µM*
COc1ccc(C)cc1NC(=O)CC1COc2ccccc2O1 (centres undefined),-0.6%,.,10.0%,.,-1.5%,.
CC(=O)c1ccc(COC(=O)c2ccccc2NC(=O)C(C)C)cc1,-1.7%,.,6.4%,.,-24.8%,.
c1ccc(-c2c(-c3ccccc3)n(Cc3ccco3)c3ncnc(NCCCn4ccnc4)c23)cc1,?,-5.3%,48.8%[38.3 µM],9.6,25.1µM*,?
Cc1cccn2c(CNC3CCCc4ccccc43)c(C(=O)N3CCCCC3)nc12 (centres undefined),20µM*,.,16.8%,.,-18.4%,.
COc1ccc(S(=O)(=O)NCC2CCCN(CC(C)(C)C)C2)cc1 (centres undefined),20µM*,.,8.7%,.,-18.1%,.
Cc1cccc(NC(=O)CSc2nc(C)c(CC(=O)c3ccc(Br)cc3)c(C)c2C#N)c1C,7.2%,2.2%,?,-21.1,6.31µM*,-1.5%
O=c1cc(-c2cc(O)c(O)c(O)c2)oc2cc(O)cc(O)c12,?,-26.0%,23.6%,.,.,?

# Source: PubChem (National Center for Advancing Translational Sciences (NCATS))
